Structures are written as SMILES. Inconclusive results are not listed. Where a call stands in place of a potency, no number is given. Unmarked numbers belong to inactive results. Active and inactive are the calls of the source. The call rests on the fitted dose curve; in most records, active means well fitted cell-killing curve with a large enough effect in the repeat runs; inconclusive means weak or mixed curves, or effect the other way; inactive means no such curve, though single readings can be large or run the other way.
Potency means the concentration at half of the fitted maximal effect.

The assay is described as follows: qHTS assay to identify small molecule antagonists of the sonic hedgehog signaling (Shh) pathway - cell viability counter screen (AID 1259367). Further: nearly all actives have a fitted effect of over 55% in size. The conditions noted are these: NIH/3T3 Gli1-Luc viability, CellTiter-Fluor, 24 h; series mostly up to 92.4 µM. The text has this: National Center for Advancing Translational Sciences [NCATS]
NIH Chemical Genomics Center [NCGC]
U.S. Environmental Protection Agency [EPA]
National Institutes of Environmental Health Sciences [NIEHS]
National Toxicology Program [NTP]
U.S. Food and Drug Administration [FDA]
The sonic hedgehog (Shh) pathway is essential for normal embryonic development. Dysregulation of the Shh pathway can cause severe developmental defects in organs. Therefore chemicals that interfere with the pathway are potential developmental toxicants. A cell line designated 3T3Gli1-Luc (DMB/OARSA/CFSAN/FDA, Laurel, MD), a NIH/3T3 derived clone containing stably integrated Gli1-Luc reporter is used to detect chemical interference of the Shh pathway, by changes in the expression of the firefly Luc gene under the control of the Gli1 transcriptional response element. This cell line was used to screen Tox21 libraries for identifying and prioritizing the potential developmental toxicants that interfere Shh pathway. Conditioned medium-stimulated mode was used to screen for chemicals inhibiting Shh signaling. The cytotoxicity of the compounds was tested in parallel by measuring the cell viability using CellTiter-Fluor assay system (Promega, Madison, WI) in the same wells.
Tox21 Assay Protocol Summary:
3T3 Gli1-Luc cells were dispensed at 2,000 per well in 5uL of culture medium into white solid bottom 1536-well plates (Greiner Bio-One, Monroe, NC) using a Multidrop Combi (Thermo Scientific, Waltham, MA) dispenser. The assay plates were incubated at 37 C and 5% CO2 for 4hr, and then 23nL of compounds dissolved in DMSO and positive control were transferred using a Pintool station (Wako, San Diego, CA). The compound transfer was followed by the addition of 1ul conditioned medium or assay buffer using two separate tips of Flying Reagent Dispenser (FRD, Aurora Discovery, San Diego, CA). The assay plates were incubated at 37C and 5% CO2 for 24hr. For viability read, after 23hr of compound treatment, 1uL of CellTiter-Fluor reagent (Promega Corporation, Madison, WI) was added to each well of the assay plates using Flying Reagent Dispenser (FRD, Aurora Discovery, San Diego, CA) and incubated the assay plates at 37C for 1hr. The fluorescence signal was quantified using a ViewLux plate reader (Perkin Elmer, Shelton, CT).
Turning to `CC/C=C/CCO`, the Potency result was “inactive”.

On to `Cc1c(N=C=O)cccc1N=C=O`, for which the Potency entry was “inactive”.

As for `O=C1c2ccccc2C(=O)C1c1ccc2ccccc2n1`, the Potency entry is “inactive”.

As to `Clc1nc2ccccc2nc1Cl`, the Potency entry is “inactive”.

As for `CC(=O)Oc1cccc2c1C(=O)c1c(OC(C)=O)cc(C(=O)O)cc1C2=O`, the Potency entry was “inactive”.

As for `Oc1ccc(Oc2ccccc2)cc1`, the Potency entry was “inactive”.

With `CC(C)CCCCCCCOC(=O)c1ccc(C(=O)OCCCCCCCC(C)C)c(C(=O)OCCCCCCCC(C)C)c1`, the Potency was 42.6 µM (active).

As to `O=C(O)c1cc(C(=O)O)cc([N+](=O)[O-])c1`, the Potency result is “inactive”.

For `O=C(c1ccc(Cl)cc1)c1ccc(Cl)cc1`, the Potency result was “inactive”.

On to `CCCCCCCCCCCCCCCCC(=O)O`, for which the Potency entry is “inactive”.

For the compound `O=C(NC1CCN(CCc2c[nH]c3ccccc23)CC1)c1ccccc1`, the Potency entry was “inactive”.

As for `O=C(c1ccco1)N1CCNCC1`, the Potency result is “inactive”.

On to `CNc1ccccc1`, for which the Potency result is “inactive”.

As to `CC(=O)Nc1cccc(N)c1`, the Potency entry is “inactive”.

In the case of `CCOC(C)OCC`, the Potency result is “inactive”.

With `CC(=O)CC/C=C(\C)CC/C=C(\C)CC/C=C(\C)CCC=C(C)C`, the Potency result was “inactive”.

With `COC(=O)/C=C/C(C)=C\C=C\C(C)=C\C=C\C=C(C)\C=C\C=C(C)\C=C\C(=O)O`, the Potency entry is “inactive”.

In the case of `CC(=O)Nc1ccn(C2COC(COC(=O)c3ccccc3)O2)c(=O)n1` (stereo not given), the Potency entry is “inactive”.

Consider `C=CC(=O)OCCCCCCCCCC`, for which the Potency entry is “inactive”.

With `O=C(O)c1ccc2cc(O)ccc2c1`, the Potency entry is “inactive”.

With `O=C(O)c1ccccc1[N+](=O)[O-]`, the Potency entry is “inactive”.

For `CCCCCCCCC(=O)OCC(C)OC(=O)CCCCCCCC` (stereo not given), the Potency result is “inactive”.

On to `CC(C)(C)c1cc(C=O)cc(C(C)(C)C)c1O`, for which the Potency result is “inactive”.

Take `CC1(C)[C@@H]2CC[C@]3(C2)[C@@H]1C(=O)CCC3(C)C`: the Potency entry was “inactive”.

Consider `Cc1c(Cl)cccc1[N+](=O)[O-]`, for which the Potency result is “inactive”.

`CC(C)CCCCCOC(=O)CS`: the Potency result was “inactive”.

Consider `CC(O)C(C)O` (stereo not given), for which the Potency result was “inactive”.

Take `CCCCCO`: the Potency result is “inactive”.

Turning to `OCCc1ccncc1`, the Potency result was “inactive”.

In the case of `NC(=O)c1ccccc1`, the Potency entry is “inactive”.

In the case of `CCCCCCCCCCCCCCCCCCCl`, the viability change, negative = cytotoxic is 0.635% [at 8.39 µM].

On to `COc1ccc(C(=O)c2ccc(C)cc2)c(O)c1`, for which the Potency result was “inactive”.

In the case of `c1ccc(CCNc2nc(-c3ccccc3)cs2)cc1`, the Potency result was “inactive”.

On to `OCC(O)c1ccccc1` (stereo not given), for which the Potency entry is “inactive”.

Regarding `COc1ccc(/C=C/c2cc(OC)cc(=O)o2)cc1`, the Potency entry is “inactive”.

On to `Nc1nc(Cl)nc2c1ncn2[C@H]1C[C@H](O)[C@@H](CO)O1`, for which the Potency result is “inactive”.

Take `CCOC(=O)CC(O)(CC(=O)OCC)C(=O)OCC`: the Potency result was “inactive”.

Regarding `Cc1cc(C)c(C)c(O)c1`, the Potency result is “inactive”.

`CCCCCCCCCCCCN1CCOCC1`: the Potency entry is “inactive”.

Regarding `O=C(OCCN1CCOCC1)c1cccnc1Nc1cccc(C(F)(F)F)c1`, the Potency result was “inactive”.

Source of the values: PubChem BioAssay (Tox21).
